# Measured values from the supplement of paper PMC7057948, “A genome-wide approach for identification and characterisation of metabolite-inducible systems” (Nature Communications, 2020).
# Test system: heterologous inducible system pEH020 (rhamnose/acrylate/cumate/itaconate set)
# Assay: relative induction of RFP reporter vs primary effector (background-corrected); higher = stronger activation of the biosensor
# Conditions: inducer concentration 5 mM; 6 h; Cupriavidus necator H16; minimal medium + 0.4% gluconate
# Method: (§1)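 C. necator H16 strains, each carrying one of 21 transcription factor/inducible promoter–mRFP biosensor plasmids, were grown in minimal medium in 96-well plates (robotic platform). Each was exposed to 46 structurally or metabolically related compounds at 5 mM at 30 °C. OD-normalised RFP fluorescence was read 6 h later and expressed as relative induction (%) = 100 × (FL compound − FL uninduced)/(FL primary inducer − FL uninduced); mean of n=4.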
# 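Also: RFP excited at 585 nm with emission read at 620 nm, culture medium blanks subtracted from fluorescence and absorbance prior to normalisation.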
row,Structure (SMILES),relative induction of RFP reporter [%]
1,Oc1ccccc1O [catechol],-0.684
2,Oc1ccc(O)cc1 [hydroquinone],-0.0999
3,NC(=O)CC[C@H](N)C(=O)O [L-glutamine],-0.587
4,Cn1c(=O)c2c(ncn2C)n(C)c1=O [caffeine],-0.176
5,O=CC(=O)O [glyoxylate],-0.333
6,NCC(O)C(=O)O (stereo unspecified) [3-amino-2-hydroxypropanoate],-1.25
7,O=C(O)C(O)c1ccccc1 (stereo unspecified) [mandelic acid],0.769
8,O=C(O)C(O)C(=O)O [tartronic acid],-0.0821
9,N[C@@H](Cc1c[nH]c2ccccc12)C(=O)O [L-tryptophan],-1.17
10,CCC(=O)O [propanoate],-0.954
11,CC(N)CC(=O)O (stereo unspecified) [3-aminobutanoate],-0.315
12,CCCC(=O)O [butyric acid],-1.33

# Test system: heterologous inducible system pEH040 (rhamnose/acrylate/cumate/itaconate set)
# Assay: as above
# Conditions: inducer concentration 5 mM; 6 h; Cupriavidus necator H16; minimal medium + 0.4% gluconate
# Method: as §1
row,Structure (SMILES),relative induction of RFP reporter [%]
1,Oc1ccccc1O [catechol],4.75
2,Oc1ccc(O)cc1 [hydroquinone],2.73
3,NC(=O)CC[C@H](N)C(=O)O [L-glutamine],-2.02
4,Cn1c(=O)c2c(ncn2C)n(C)c1=O [caffeine],1.6
5,O=CC(=O)O [glyoxylate],-0.263
6,NCC(O)C(=O)O (stereo unspecified) [3-amino-2-hydroxypropanoate],0.821
7,O=C(O)C(O)c1ccccc1 (stereo unspecified) [mandelic acid],1.17
8,O=C(O)C(O)C(=O)O [tartronic acid],0.945
9,N[C@@H](Cc1c[nH]c2ccccc12)C(=O)O [L-tryptophan],-1.03
10,CCC(=O)O [propanoate],0.605
11,CC(N)CC(=O)O (stereo unspecified) [3-aminobutanoate],0.21
12,CCCC(=O)O [butyric acid],-0.981

# Test system: heterologous inducible system pEH086 (rhamnose/acrylate/cumate/itaconate set)
# Assay: as above
# Conditions: inducer concentration 5 mM; 6 h; Cupriavidus necator H16; minimal medium + 0.4% gluconate
# Method: as §1
row,Structure (SMILES),relative induction of RFP reporter [%]
1,Oc1ccccc1O [catechol],-0.178
2,Oc1ccc(O)cc1 [hydroquinone],0.735
3,NC(=O)CC[C@H](N)C(=O)O [L-glutamine],0.168
4,Cn1c(=O)c2c(ncn2C)n(C)c1=O [caffeine],0.797
5,O=CC(=O)O [glyoxylate],0.035
6,NCC(O)C(=O)O (stereo unspecified) [3-amino-2-hydroxypropanoate],0.238
7,O=C(O)C(O)c1ccccc1 (stereo unspecified) [mandelic acid],0.563
8,O=C(O)C(O)C(=O)O [tartronic acid],0.0674
9,N[C@@H](Cc1c[nH]c2ccccc12)C(=O)O [L-tryptophan],-0.228
10,CCC(=O)O [propanoate],-0.0388
11,CC(N)CC(=O)O (stereo unspecified) [3-aminobutanoate],0.139
12,CCCC(=O)O [butyric acid],-0.0776
